Test results published in PubChem BioAssay AID1211 (NMMLSC, 2008).
Calls of active or inactive are those of the source. The rule behind the calls is not given here.

Target: Estrogen receptor (Homo sapiens) (UniProt P03372)
Assay: ERalpha ligand binders by competition, primary screen, cell-based, Cos7 ERalpha-GFP, flow cytometry (AID 1211);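 note: 0% = DMSO vehicle wells and 100% = no E2-Alexa633 signal left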
Details: fluorescent ligand competition, stronger effect = higher value

Chain of Estrogen receptor (Homo sapiens) (P03372 whole entry, looked up): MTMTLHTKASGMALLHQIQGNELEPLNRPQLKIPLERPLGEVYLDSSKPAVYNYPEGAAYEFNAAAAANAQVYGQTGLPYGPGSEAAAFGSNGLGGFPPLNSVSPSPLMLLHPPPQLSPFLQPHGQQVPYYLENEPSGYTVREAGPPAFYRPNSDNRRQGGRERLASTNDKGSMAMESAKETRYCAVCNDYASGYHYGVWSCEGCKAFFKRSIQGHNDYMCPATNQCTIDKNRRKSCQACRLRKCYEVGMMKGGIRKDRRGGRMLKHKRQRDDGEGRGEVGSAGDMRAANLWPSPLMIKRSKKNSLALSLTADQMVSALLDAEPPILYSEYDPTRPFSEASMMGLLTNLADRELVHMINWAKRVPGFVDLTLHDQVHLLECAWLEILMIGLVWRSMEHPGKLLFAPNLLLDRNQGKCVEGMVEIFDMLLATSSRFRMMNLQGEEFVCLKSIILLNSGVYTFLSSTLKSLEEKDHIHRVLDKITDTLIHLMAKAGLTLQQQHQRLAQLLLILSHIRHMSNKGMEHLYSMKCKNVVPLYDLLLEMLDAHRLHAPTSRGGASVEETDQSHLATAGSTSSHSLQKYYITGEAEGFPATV

Row | Compound | inhibition of ligand binding (at 10 µM) | inhibition of ligand binding (binding inhibition, at 0.1 µM) [%]
1 | O=C1/C(=C\c2ccco2)SC(=S)N1c1ccc(O)cc1 | 61% (inactive) | 31
2 | C=CCn1c(COc2cccc(C)c2)nnc1SCC(=O)NC(=O)NCc1ccco1 | 9% (inactive) | 31
3 | O=C(Nc1nc(-c2nc3ccccc3s2)cs1)C1COc2ccccc2O1 (centres undefined) | 33% (inactive) | 11
4 | CC(C)(C)OC(=O)N1CCN(c2ccc(NC(=O)Cn3nnc(-c4ccccc4)n3)cc2)CC1 | 37% (inactive) | 24
5 | Nc1ccc(-c2cc(-c3cccc(N)c3)nc(-c3ccccc3)n2)cc1 | 42% (inactive) | 2
6 | COc1ccc(C2Nc3ccccc3C(=O)N2Cc2ccccc2)cc1Cn1nnc2ccccc21 (centres undefined) | 54% (inactive) | 19
7 | COc1ccc2[nH]c3nc(SCc4nnc(-c5ccc(C)cc5)o4)nnc3c2c1 | 64% (inactive) | 3
8 | Cc1oc(-c2ccc(Cl)cc2)cc1-c1nn2c(-c3ccoc3C)nnc2s1 | 68% (active) | 34
9 | CCOC(=O)c1cc2c(c(CSc3nc4ccccc4c(=O)n3Cc3ccco3)c1)OCOC2 | 46% (inactive) | 18
10 | O=C(COC(=O)CCOc1ccccc1)NCc1ccco1 | 50% (inactive) | 57
11 | Brc1cc2c(cc1C1Nc3ccccc3C3C=CCC31)OCO2 (centres undefined) | 0% (inactive) | 14
12 | Cc1cc(=O)oc2c(CN3CCC(C)CC3)c(O)c(Cl)cc12 | 10% (inactive) | 6
13 | COc1ccc(/C=N/NC(=O)c2nc(-c3ccccc3)n(-c3ccccc3)n2)c(O)c1 | 41% (inactive) | 52
14 | C[C@]12CC[C@@H]3c4ccc(O)cc4C(=O)C[C@H]3[C@@H]1CC[C@@H]2O | 78% (active) | 88
15 | CC1CC(C(F)(F)C(F)(F)F)n2nc(C(=O)O)cc2N1 (centres undefined) | 9% (inactive) | 9
16 | COc1ccc(NC(=O)CSc2nc3ccccc3c3nc4ccccc4n23)cc1 | 23% (inactive) | 31
17 | O=C(O)C1OC(Oc2c(-c3ccc(O)c(O)c3)oc3cc(O)cc(O)c3c2=O)C(O)C(O)C1O (centres undefined) | 0% (inactive) | 62
18 | O=C(C1c2ccccc2C(=O)N2CCc3ccccc3C12)N1CCN(Cc2ccccc2)CC1 (centres undefined) | 41% (inactive) | 12
19 | Cc1cccc(N2CSC3=C(C#N)C(c4ccc(C)o4)CC(=O)N3C2)c1 (centres undefined) | 27% (inactive) | 13

Row | Compound | inhibition of ligand binding (at 10 µM) | inhibition of ligand binding (binding inhibition, at 0.1 µM) [%]
20 | COc1ccc2c(c1)c(=O)oc1cc(OCC(=O)N3CCC(C)CC3)ccc12 | 0% (inactive) | 26
21 | COC(=O)c1ccccc1NC(=O)c1noc2c1CCC2 | 25% (inactive) | 21
22 | CCO/C([O-])=N/c1c[n+](N2CCOCC2)no1 | 0% (inactive) | 12
23 | N=C1C(c2nc3ccccc3[nH]2)=C(O)CN1c1ccc(CC(=O)O)cc1 | 45% (active) | 96
24 | CC1(C)N=C(N)N=C(N)N1c1ccc(C(=O)O)cc1 | 35% (inactive) | 21
25 | CCC1(C)NC(=O)N(CC(=O)Nc2sc3c(c2C(N)=O)CCC3)C1=O (centres undefined) | 15% (inactive) | 16
26 | COc1ccc2c(c1)c1nc3ccccc3nc1n2CCCN1C(=O)c2ccccc2C1=O | 46% (inactive) | 33
27 | O=c1oc2c(O)c(O)cc3c(=O)oc4c(O)c(O)cc1c4c23 | 0% (inactive) | 4
28 | O=c1c(OC2OC(CO)C(O)C(O)C2O)c(-c2ccc(O)c(O)c2)oc2cc(O)cc(O)c12 (centres undefined) | 39% (inactive) | 33
29 | Cc1cc2oc(=O)cc(COC(=O)c3n[nH]c4ccccc34)c2cc1C | 53% (inactive) | 20
30 | Cc1cc(C)n2nc(SCc3cc(=O)oc4cc(O)ccc34)nc2n1 | 49% (inactive) | 5
31 | CC(=O)c1ccc(NC(=S)N2CCCC(CO)C2)cc1 (centres undefined) | 13% (inactive) | 1
32 | COc1ccc(C2CC(c3c(-c4ccccc4)c4cc(Cl)ccc4[nH]c3=O)=NN2S(C)(=O)=O)cc1OC (centres undefined) | 29% (inactive) | 37
33 | Cn1ccnc1SCC(=O)Nc1ccc2nc(SCC(=O)NC3CC3)sc2c1 | 30% (active) | 78
34 | Cc1nn(-c2ccccc2)c(/N=C/c2ccc(O)cc2)c1-c1ccccc1 | 77% (active) | 50
35 | CCOC(=O)N1CCN(S(=O)(=O)c2ccc(C(=O)Nc3nc4ccc(F)cc4s3)cc2)CC1 | 34% (inactive) | 11
36 | CN1CCC(=NNC(=O)c2cn(-c3ccccc3)nc2-c2ccccc2)CC1 | 3% (inactive) | 11
37 | CC1(C)CCCN(C(=O)c2coc(=O)c(Br)c2)C1 | 33% (inactive) | 25
